GDH-TPI counter: inhibits GDH-TPI coupling enzymes, artifact for Mtb FBA screen; actives 1.2% (n = 360,000); inhibition, % at 4.8 µM; GDH-TPI coupled enzyme counterscreen, NADH absorbance; in the data active = inhibition above about 30%;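 note: 0% = DMSO wells and 100% = wells lacking the enzyme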
FBA Mtb inh: inhibits M. tuberculosis FBA enzyme. P9WQA3. purified M. tuberculosis FBA, fluorescence read-out. inhibition, % at 1 µM. actives 2.3% (n = 360,000). AID 588726; in the data active = inhibition above about 27%;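 note: 0% = vehicle and 100% = reference inhibitor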
Target sequence (P9WQA3 whole entry, looked up): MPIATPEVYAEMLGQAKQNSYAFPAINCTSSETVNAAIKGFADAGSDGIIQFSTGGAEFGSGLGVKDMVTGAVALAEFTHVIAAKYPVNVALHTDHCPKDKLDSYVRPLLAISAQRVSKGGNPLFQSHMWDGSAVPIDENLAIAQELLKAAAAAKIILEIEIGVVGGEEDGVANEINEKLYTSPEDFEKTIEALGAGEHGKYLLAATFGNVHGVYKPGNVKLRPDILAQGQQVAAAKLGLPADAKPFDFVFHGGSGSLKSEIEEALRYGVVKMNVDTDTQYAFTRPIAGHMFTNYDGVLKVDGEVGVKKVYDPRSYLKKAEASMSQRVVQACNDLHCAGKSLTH
BioA inh: BioA (M. tuberculosis) enzyme inhibition; purified M. tuberculosis BioA enzyme, plate reader; inhibition, % at 9.99 µM; actives 0.096% (n = 360,000); AID 602481; in the data active = inhibition above about 40%
Vc quorum ag-1: induces V. cholerae light production without autoinducers. V. cholerae BH1578 lux reporter, luminescence, 6 h. activation, % at 18.7 µM. actives 0.16% (n = 350,000). AID 588436; in the data active = activation mostly above about 9.7%, no sharp cut-off
Vc quorum ag-2: quorum light induction in BH1578 reporter strain; shares compounds with Vc quorum ag-1; V. cholerae BH1578 lux reporter, luminescence, 6 h; activation, % at 50 µM; 620 tested, under 10 active; AID 602243; call rule not given here
The depositor's hits bear a star; i = inactive; . = no result shown; + = active, no number. This is a sample that favours compounds with a hit; in the whole collection about 3% have one here.

SMILES	GDH-TPI counter	FBA Mtb inh	BioA inh	Vc quorum ag-1	Vc quorum ag-2
O=C(O)C[C@@H]1CC[C@@H](NC(=O)c2ccccc2F)[C@@H](CO)O1	.	.	-2	.	.
COc1ccc(Cc2nn[nH]n2)cc1	-5	2	1	7.6*	0
CCOc1ccc(CCNC(=O)COC(=O)Cc2ccc(F)cc2)cc1OCC	6	3	-1	14	3
Cc1ccc(C(=O)N/N=C\c2ccc(-c3ccc(Cl)c(Cl)c3)o2)cn1	63*	4	-2	i	.
CCC(CCC(=O)Nc1cccc(C(=O)O)c1)C(=O)O (centres undefined)	7	3	-2	17*	1
Cc1cccc(-c2noc(-c3ccccc3C(=O)NCC3CCCO3)n2)c1 (centres undefined)	7	5	0	14	-1
COc1ccc(/C=N/Nc2nc(-c3cccnc3)nc3ccccc23)cc1OC	27	5	.	-1	.
COc1cccc(CNC(=S)Nc2ccc3c(c2)c(=O)n(C)n3Cc2csc(C)n2)c1	5	18	-1	0	.
CCOc1ccc2c(c1)c(N=NC(=N)N)c(O)n2C	17	-7	-1	1	.
COC(=O)c1ccc(C2C(C(C)=O)=C(O)C(=O)N2CCO)cc1 (centres undefined)	14	1	-3	17*	0
CCCNC(=O)Cc1ccsc1	-7	1	-1	12	0
O=C(/C=C/c1ccc(OCCCF)cc1)NCc1ccc(Cl)cc1	-2	-3	0	39*	5
O=C1C(=O)N(Cc2ccco2)C(c2cccc(Cl)c2)/C1=C(\O)c1ccc2c(c1)OCCO2 (centres undefined)	5	0	-1	12	0
CCN1CCN(c2ncnc3c2sc(=S)n3-c2ccccc2)CC1	39*	2	-2	0	.
CC1CCCN(C(=O)c2ccc3c(=O)n(Cc4ccc5c(c4)OCO5)c(=S)[nH]c3c2)C1 (centres undefined)	11	1	-3	2	4
CCOC(=O)C1=C(c2ccccc2)OC(N)=C(C#N)C1c1cccs1 (centres undefined)	10	-1	3	0	.
CC1C[N+](=C2C=C(N3CCOCC3)CC(C)(C)C2)CC(C)O1 (centres undefined)	61*	5	-2	0	.
O=C(C[C@@H]1C=C[C@@H](NC(=O)c2cccc(F)c2)[C@@H](CO)O1)NCCN1CCCC1	.	.	-3	.	.
COc1ccc(N2CCN(C(=O)COc3ccc4ccccc4c3)CC2)cc1	-10	1	.	12	0
CS(=O)(=O)NNC(=O)c1sccc1OCc1ncc(C(F)(F)F)cc1Cl	-2	0	1	14	7
CCOc1ccc2cc(C#N)c(SCC(=O)N3CCC(C)CC3)nc2c1	-5	3	-2	14	5
COc1ccccc1S(=O)(=O)N[C@@H]1CC[C@@H](CC(=O)NCc2cccc(F)c2)O[C@H]1CO	.	.	-1	.	.
Cc1cc(C(=O)NC2CCCC2)c2ccccc2n1	-2	-1	5	0	.
Cc1ccc(C)c(N(C(=O)Cn2nnc(-c3cccs3)n2)C(C(=O)NC2CC2)c2ccc(C)o2)c1 (centres undefined)	9	4	0	829*	2
CCCOc1cc(C)c(S(=O)(=O)NCCOC)cc1C	-11	0	0	14	0
SMILES	GDH-TPI counter	FBA Mtb inh	BioA inh	Vc quorum ag-1	Vc quorum ag-2
COc1cc(/C=N/NC(=O)c2ccc(Cl)cc2)ccc1OCC(=O)N1CC(C)OC(C)C1 (centres undefined)	12	0	1	-1	.
NC(=O)c1cc(Br)cc(C2CCCCC2)c1O	-1	14	0	.	i
O=C(O)c1cc(CN2CCOCC2)oc1-c1ccccc1	-7	-2	0	17*	1
CC(=O)N(C)C[C@H]1Oc2cc(C#CC3CC3)ccc2S(=O)(=O)N([C@H](C)CO)C[C@H]1C	.	.	-12	.	.
O=C(NC1CCN(Cc2ccc(F)cc2)CC1)c1ccccc1	0	2	-1	1	.
Nc1nnnn1/N=C/c1ccc(Br)cc1	7	1	-1	i	.
C[C@H](CO)N1C[C@H](C)[C@@H](CN(C)CC2CCCC2)Oc2ncc(C#CCc3ccccc3)cc2C1=O	.	.	1	.	.
Nc1nc2ccccc2n1/N=C/c1ccc2c(c1)OCO2	49*	1	-1	i	.
O=C(/C=C/c1ccccc1)C1C(=O)c2ccccc2C1=O	11	-3	.	i	.
CCCNC(=O)N1C[C@H]2[C@@H](c3ccccc31)[C@H](CO)N2Cc1ccc(F)cc1	.	.	2	.	.
CC1=CC(=C2C(=O)NC(=S)NC2=O)C=C(C(F)(F)F)N1Cc1ccccc1	16	-1	.	267*	.
O=C(c1ccc(Cl)cc1)C1CCCN(C(=O)c2csnn2)C1 (centres undefined)	5	-1	.	-1	.
O=C(O)CNS(=O)(=O)c1ccc2c(c1)C(=O)c1cc(S(=O)(=O)NCC(=O)O)ccc1-2	12	2	0	2	.
CCOC(=O)N1CCC(NC(=O)C2CCN(C(=O)N3CC(C)Oc4ccc(C)cc43)CC2)CC1 (centres undefined)	-5	1	1	7.6*	1
COc1ccc(C(=O)NC2CCSC2=O)cc1 (centres undefined)	-2	-1	-6	14	0
Nc1nnc(SCC(=O)Nc2ccc3c(c2)OCCO3)s1	-2	2	-1	12	0
Cc1c(/C=N\NC(=O)c2ccc([N+](=O)[O-])cc2)cnn1C	7	-1	1	0	.
CCn1nnnc1SCC(=O)c1ccc2c(c1)OCCO2	-6	-1	.	+	i
CN1C(=O)c2cc(NC(=O)C3CCOCC3)ccc2OC[C@H]2O[C@H](CC(=O)NCc3ccccc3F)CC[C@H]21	.	.	0	.	.
CC(=O)Nc1cc(-c2ccccc2)cn2c(-c3ccc(F)c(Cl)c3)cnc12	13	4	-5	i	.
COc1cc(C(=O)O)ccc1OCC(=O)N1CCOCC1	5	0	0	.	.
COc1ccc(NC(=O)Nc2ccc3c(c2)C(=O)N([C@@H](C)CO)C[C@H](C)[C@H](CN(C)C(=O)NC(C)C)O3)cc1	.	.	-1	.	.
Cc1noc(C)c1NC(=O)Nc1ccc2c(c1)CC(=O)N([C@H](C)CO)C[C@@H](C)[C@H](CN(C)Cc1ccncc1)O2	.	.	1	.	.
CC(C)c1nc(-c2ccccc2)c(-c2ccccc2)[nH]1	6	7	1	-4	.
Cc1cc(OCC(=O)N2CCC(C(N)=O)CC2)c2c(C)c(C)c(=O)oc2c1	-7	7	0	-1	.
Cc1occc1-c1nnc(SCC(=O)NCc2cccs2)n1-c1ccc(F)cc1	1	2	9	14	0
CCCCn1nnnc1NCc1ccc(N(CC)CC)cc1	1	-4	1	366*	i
Cc1noc(C)c1NC(=O)N(C)C[C@H]1Oc2ccc(NC(=O)Nc3ccc4c(c3)OCO4)cc2CC(=O)N([C@H](C)CO)C[C@H]1C	.	.	-2	.	.

Source: PubChem (several laboratories)
